Measurements published in PubChem BioAssay AID488890 (Southern Research Specialized Biocontainment Screening …, 2010).
In all, about 320,000 compounds went through this assay and about 1,300 (0.41%) were called active. Inconclusive results (about 3%) are left out. No rule for the calls is given here. Only a sample is shown. Measured potencies and affinities stand elsewhere.

assay: growth inhibition of non-replicating M. tuberculosis (AID 488890); conditions: Mycobacterium tuberculosis non-replicating, at 25 µM, stronger effect = higher value;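 also: plate controls were DMSO cells for no effect and high antibiotic wells for full effect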

Row | Compound | inhibition [%]
1 | CC(=O)Nc1nnc(SCC(=O)NCc2ccc3c(c2)OCO3)s1 | -14.9
2 | Cc1ccc(C(=O)NCc2ccc3c(c2)OCO3)cc1Cl | 45.9
3 | Cc1ccc(CS(=O)(=O)CCC(=O)N2CCC3(CC2)OCCO3)cc1 | -11.2
4 | Cc1ccc(S(=O)(=O)Nc2ccccc2F)cc1C(=O)NCCCN1CCCC1=O | -4.79
5 | CCOC(=O)c1c(S(=O)(=O)Nc2ccc(C)c(F)c2)c(C)n(C)c1C | -0.18
6 | CC1(C)CC(=O)C(C2=NC3(CCCCCC3)Cc3ccccc32)=C(O)C1 | -2.29
7 | CS(=O)(=O)N1CCC(C(=O)Nc2cc(Cl)ccc2Cl)CC1 | -6.65
8 | CC(C)c1cc(C(=O)N2CCN(C(c3ccccc3)c3ccccc3)CC2)no1 | 21.3
9 | NC(=O)[C@@H]1CC2(CC(c3cccc(NC(=O)CC(c4ccccc4)c4ccccc4)c3)=NO2)CN1C(=O)[C@@H]1CCC(=O)N1 (stereo not given in full) | 14.1
10 | CCc1nnc(NC(=O)C2Cc3ccccc3CN2S(=O)(=O)CC)s1 (stereo not given) | 5.84
11 | O=C(NNC(=O)c1ccc2c(=O)n3c(nc2c1)CCC3)c1ccc(F)cc1 | -18.9
12 | CC(OC(=O)c1ccc2c(=O)n3c(nc2c1)CCCCC3)C(=O)Nc1ncc(Cl)cc1Cl (stereo not given) | 29.8
13 | CCOc1ccc(CCNC(=O)c2ccc3c(=O)n4c(nc3c2)CCCCC4)cc1 | 51
14 | CCOc1ccc(NC(=O)c2ccc3c(=O)n4c(nc3c2)CCCCC4)cc1 | 20.7
15 | CC(OC(=O)c1ccc2c(=O)n3c(nc2c1)CCCCC3)C(=O)Nc1ccc(F)cc1Cl (stereo not given) | 2.57
16 | O=C(Nc1ccc(F)cc1)c1ccc2c(=O)n3c(nc2c1)CCCCC3 | 21.9
17 | CNS(=O)(=O)c1cccc(C(=O)OCC(=O)N2c3ccccc3CC2C)c1 (stereo not given) | -1.88
18 | Fc1ccc(-c2n[nH]c(=S)c3ccccc23)cc1 | 15.8
19 | CCOc1ccc(NC(=O)Nc2ccc3c(c2)CCC3)cc1 | -9.82
20 | Cc1cc(F)ccc1Oc1cc(NN2CCCCC2)c([N+](=O)[O-])cc1[N+](=O)[O-] | 8.26
21 | CC(Oc1ccc(S(=O)(=O)N2CCCC2)cc1[N+](=O)[O-])C(=O)NC1(C#N)CCCCC1 (stereo not given) | 9.55
22 | COc1cccc(CNC(=O)C2CCN(c3cnccn3)CC2)c1 | -3.9

Row | Compound | inhibition [%]
23 | O=C1NC(=O)N(CCc2ccc(F)cc2)C(=O)/C1=C/c1ccco1 | 22.4
24 | O=C1NC(=O)N(CCc2ccc(F)cc2)C(=O)/C1=C/c1cccs1 | 2.97
25 | O=C(c1ccccc1NS(=O)(=O)c1cccs1)N1CCOCC1 | 6.22
26 | CCCn1nnc(NC(=O)COc2ccccc2Cl)n1 | 67.3
27 | CCCCn1nnc(NC(=O)COc2cc(C)ccc2C(C)C)n1 | 64
28 | Cc1cccc(OCC(=O)Nc2nonc2NC(=O)COc2cccc(C)c2)c1 | 48
29 | Cc1cc(OCC(=O)Nc2ncn[nH]2)ccc1Cl | 30.6
30 | Cc1cccc(N2CC(C(=O)Nc3ccc4c(c3)OCCO4)CC2=O)c1C (stereo not given) | -5.78
31 | CCc1cc2c(=O)c(-c3nc(C)cs3)coc2cc1O | 13.5
32 | COCCNC(=O)C1CCC(=O)N1S(=O)(=O)c1ccc(C)cc1 (stereo not given) | 1.96
33 | Cc1[nH]n(-c2ccccc2)c(=O)c1C=Nc1cccc2cccnc12 | 33.6
34 | Cc1[nH]n(-c2ccccc2)c(=O)c1C=Nc1cccc(F)c1 | 5.36
35 | O=C(Cc1ccccc1F)N1CCN(CC(=O)N2CCCC2)CC1 | 8.24
36 | CCOC(=O)CSc1nnc(CCc2nc3ccccc3[nH]2)n1C | -4.77
37 | Cc1ccc(C(=O)c2coc3ccc(OCC(=O)O)cc23)cc1 | -4.9
38 | COc1ccc2occ(C(=O)c3ccccc3)c2c1 | 3.51
39 | CNC(=S)NNC(=O)c1cn(C)nc1C | -3
40 | CCn1ccc(C(=O)NCCCN2CCCC2=O)n1 | 5.42
41 | Cc1c([N+](=O)[O-])c([N+](=O)[O-])nn1CC(=O)N1CCOCC1 | 1.03
42 | O=C(O)C1C2C=CC(CC2)C1C(=O)O (stereo not given) | 1.2
43 | O=C(C[C@@H]1C/C=C\CCCC(=O)OC[C@@H]2CCCN2C1=O)N[C@@H](CO)Cc1ccccc1 | 0.26
44 | Cc1ccc2nsnc2c1NC(=O)c1ccc([N+](=O)[O-])o1 | 75.4

Row | Compound | inhibition [%]
45 | CS(=O)(=O)c1ccc(-c2nnc(NC(=O)c3ccco3)o2)cc1 | 43.1
46 | Cc1ccc(NC(=O)c2ccco2)cc1C | 60.8
47 | O=C(Nc1nnc(-c2ccco2)o1)c1ccc(S(=O)(=O)N2CCCC2)cc1 | 25.6
48 | CS(=O)(=O)c1ccccc1-c1nnc(NC(=O)c2ccc(S(=O)(=O)N3CCCC3)cc2)o1 | -2
49 | Cc1ccc(O)c(NC(=O)c2ccco2)c1 | 15.1
50 | CS(=O)(=O)c1ccccc1-c1nnc(NC(=O)c2ccco2)o1 | 38.6
51 | Cc1ccc(C)c(-c2nnc(NC(=O)CCS(=O)(=O)c3ccc(F)cc3)o2)c1 | 41.4
52 | Cc1nc(-c2ccc(NC(=O)C(C)(C)C)cc2)c(-c2ccccc2)o1 | -0.61
53 | Nc1cccc(C(=O)OCC(=O)NC2CCCc3ccccc32)c1 (stereo not given) | 6.1
54 | O=C1c2ccccc2C(=O)N1CCOc1cccc(Br)c1 | 53.6
55 | CCCCCC(=O)N/N=C(\C)c1ccc(NC(=O)c2ccco2)cc1 | 10.3
56 | CCNC(=O)C(=O)Nc1ccc(OC)c(Cl)c1 | -0.29
57 | COc1ccc(Cc2nc3ccc(C(=O)N4C[C@@H](C)O[C@@H](C)C4)cc3o2)cc1OC | 17.8
58 | c1ccc(-c2nn3c(C4CCCCC4)nnc3s2)nc1 | 9
59 | Cc1nc(N2CCN(Cc3ccccc3)CC2)nc2c1C(=O)CC(c1ccco1)C2 (stereo not given) | 3.19
60 | COc1cccc(-c2cccc(NC(=O)C3CCN(Cc4cccc(C)n4)CC3)c2)c1 | 5.93
61 | CCc1ccc(NC(=S)N2CCN(C)CC2)cc1 | -4.9
62 | COc1ccc([N+](=O)[O-])cc1NC(=O)CCCOc1ccccc1 | 12.4
63 | Cc1ccc(C(=O)Nc2ccc(Oc3cccc(C(F)(F)F)c3)nc2)cc1 | -15.4
64 | COc1cc(-c2nnc(NC(=O)c3ccco3)o2)cc(OC)c1OC | 12.9
65 | Cc1ccc(-c2nnc(-c3ccc(NC(=O)c4ccco4)cc3)o2)cc1 | -12.3
66 | COc1ccc(CN2C(=O)c3ccccc3C2OC)cc1 (stereo not given) | 43.5

Row | Compound | inhibition [%]
67 | COc1ccc(CCNC(=O)c2nc(-c3cccs3)no2)cc1OC | 62.8
68 | O=C(NCc1ccccc1)c1nc(-c2cccs2)no1 | 15.8
69 | CC(=O)c1ccccc1Oc1cc(NN2CCCCC2)c([N+](=O)[O-])cc1[N+](=O)[O-] | 30.5
70 | Cc1ccc(S(=O)(=O)N2CCCC2C(=O)NC2CCCCC2)cc1 (stereo not given) | 13.2
71 | Nc1ccc2oc3ccccc3c2c1 | 68.5
72 | Nc1ccc(C#Cc2ccc3c(=O)c4ccccc4oc3c2)cc1 | 11.2
73 | Cc1sc(NC(=O)c2oc3ccccc3c2C)c(C#N)c1C | 0.16
74 | NS(=O)(=O)c1ccc(CCNCc2cc(Br)ccc2OCc2ccccc2)cc1 | 36
75 | CCOc1ccc(N(C(=O)c2ccc(S(=O)(=O)N3CCCC3)cc2)C2C=CS(=O)(=O)C2)cc1 (stereo not given) | 2.41
76 | CCN(CCn1cccn1)Cc1cn[nH]c1-c1ccc(-c2ccccc2)cc1 | 23
77 | O=C(CNCc1ccccc1)NC1C2CC3CC(C2)CC1C3 (stereo not given) | 7.24
78 | CCCC(=O)NC1C2CC3CC(C2)CC1C3 (stereo not given) | 66.5
79 | Cc1ccc(S(=O)(=O)N2CCC(C(=O)NC3CC(C)(C)NC(C)(C)C3)CC2)cc1 | -9.46
80 | O=C(CC1SC(N2CCCCC2)=NC1=O)Nc1cccc(C(=O)O)c1 (stereo not given) | -10.1
81 | CCCSc1cc(NCCOC(C)=O)c([N+](=O)[O-])c2nonc12 | 74.5
82 | CC(=O)OCCNc1cc(SC(C)C)c2nonc2c1[N+](=O)[O-] | 65.7
83 | CC(=O)OCCCNc1cc(Sc2nc3ccccc3s2)c2nonc2c1[N+](=O)[O-] | 7.19
84 | COC(=O)CCSc1cc(NCCOC(C)=O)c([N+](=O)[O-])c2nonc12 | 72.4
85 | Cn1ccnc1Sc1cc(NCCCO)c([N+](=O)[O-])c2nonc12 | 77.2
86 | O=[N+]([O-])c1c(NCCCO)cc(SCc2ccco2)c2nonc12 | 70.1
87 | Cc1cc2c(C)c(C)c(=O)[nH]c2cc1N | 6.16
88 | Cc1occc1C(=O)NNC(=O)NC12CC3CC(CC(C3)C1)C2 | 1.27

Row | Compound | inhibition [%]
89 | O=C(NCc1ccccn1)c1cccc(S(=O)(=O)N2CCCCC2)c1 | -1.8
90 | COc1ccc(C(=O)NNC(=O)CCC(=O)NNC(=O)c2ccc(OC)cc2)cc1 | 8.31
91 | CCNc1nc(NCC)n2c(SCc3nc4ccccc4c(=O)[nH]3)nnc2n1 | 48.6
92 | Cn1c(=O)c(Oc2cc(Cl)cc(Cl)c2)nc2ccccc21 | 5.56
93 | Cc1ccc(N)cc1NC(=O)CN1CCOCC1 | 6.66
94 | CCOCCCNC(=O)C1CC(=O)N(C2CCCC2)C1 (stereo not given) | -5.49
95 | CSc1ncccc1C(=O)OCC(=O)N1CCCC1 | 39.6
96 | COc1cccc(C(=O)COC(=O)c2ccc(NC(C)=O)cc2)c1 | 61.7
97 | CCN(CC)S(=O)(=O)c1cc(C(=O)N=c2sccn2C)ccc1OC | 20.4
98 | CN1CCN(Cc2cc(Cl)c3cccnc3c2OC(=O)c2cccs2)CC1 | 51
99 | CCOC(=O)N1CCN(Cc2ccccc2Cl)CC1 | 10.7
100 | O=C(Oc1c(Cl)cc(Cl)c2cccnc12)N1CCOCC1 | 2.11
101 | CCOC(=O)N1CCN(Cc2ccc(O)c3ncccc23)CC1 | 56.8
102 | O=[N+]([O-])c1cc(CN2CCCC2)c2cccnc2c1O | -4.52
103 | OCCN1CCN(Cc2cc(Cl)c3cccnc3c2O)CC1 | 66
104 | COCCCNC(=O)c1ccc2c(c1)ncn2-c1ccc(C)cc1C | 5.06
105 | Cc1ccc(NC(=O)CN2C(=O)NC3(CCCC3)C2=O)nc1 | -25.1
106 | COc1ccccc1OCC(=O)/C=C1/N(C)c2ccccc2C1(C)C | 17.5
107 | NS(=O)(=O)c1ccc(CCNC(=O)C2COc3ccccc3O2)cc1 (stereo not given) | 7.64
108 | COc1ccc(CCN2C(=O)CC(N3CCN(S(=O)(=O)c4ccccc4)CC3)C2=O)cc1OC (stereo not given) | 13.8
109 | CCC(C)[C@H](NC(=O)c1cc2cc(Cl)ccc2n1C)C(=O)N1CCC(C(=O)O)CC1 (stereo not given in full) | 0.12
110 | COc1cccc(CNC(=O)CN2CCC(c3nc4ccc(C)cc4[nH]3)CC2)c1 | 6.15
